Screens (PubChem BioAssay)
RN4220 kill: S. aureus RN4220 growth inhibition | OD600, 16 h | inhibition, % (concentration not given with the values) | hit rate 0.33% among 330,000 | AID 1259311; in the data active = inhibition above about 85%;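 also: plate controls were untreated cells for no effect and reference antibiotic for full effect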
MazEF act: increases E. coli MazEF RNase cleavage of RNA | AID 504720 | activation, % at 20 µM | FAM/BHQ RNA-DNA oligo cleavage fluorescence, 5 h | P0AE70 | hit rate 0.32% among 350,000; in the data active = activation above about 50%
Target sequence (P0AE70 whole entry, looked up): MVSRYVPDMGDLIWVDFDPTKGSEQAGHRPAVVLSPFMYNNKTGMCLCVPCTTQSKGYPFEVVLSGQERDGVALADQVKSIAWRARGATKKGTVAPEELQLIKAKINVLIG
SSB-PriA inh: K. pneumoniae PriA-SSBct interaction inhibition. AlphaScreen SSBct-PriA binding, biotinylated peptide. inhibition, % at 33 µM. hit rate 0.6% among 430,000. AID 1272365; in the data active = inhibition mostly above about 37%, no sharp cut-off; inactive = mostly below about 20%;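 also: plate controls were negative control peptide for no effect and reference peptide for full effect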
Sa ugtP lethal: growth inhibition of S. aureus ugtP deletion strain | S. aureus RN4220 ugtP deletion, OD600 growth, 16 h | growth inhibition, % (concentration not given with the values) | hit rate 0.54% among 330,000 | AID 1259309; in the data active = growth inhibition above about 68%;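 also: plate controls were untreated wells for no effect and antibiotic for full effect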
BJeLR lethal: kills HRASV12-expressing BJeLR cells. BJeLR (HRASV12) viability, CellTiter-Glo ATP luminescence, 48 h. inhibition, % (concentration not given with the values). hit rate 0.17% among 300,000. AID 1554; in the data active = inhibition above about 50%
An asterisk follows results filed as active. Sampled rows, rich in hits. Any-hit rate of the full collection: about 1.2%.

How did COC(=O)C1=CN(c2cccc(C)c2)C=C(C(=O)OC)C1c1cc(OC)c(O)c([N+](=O)[O-])c1 do in these assays?
RN4220 kill: 6; MazEF act: 2; SSB-PriA inh: 53*; Sa ugtP lethal: 3; BJeLR lethal: -2

How did O=C(NCCc1c[nH]c2ccccc12)c1csc(Nc2ccccc2)n1 do in these assays?
SSB-PriA inh: 28*

How did COc1ccc(S(=O)(=O)c2nnn(-c3ccccc3Cl)c2N)cc1 do in these assays?
RN4220 kill: 5; MazEF act: -10; SSB-PriA inh: 1; Sa ugtP lethal: -2; BJeLR lethal: -4

What do the screens show for `Cc1ccc(C(=O)CC(=O)c2ccc(C(C)(C)C)cc2)cc1`?
RN4220 kill: -12; MazEF act: 0; SSB-PriA inh: -32; Sa ugtP lethal: 28; BJeLR lethal: -11

Results for COc1ccc(NC(=S)Nc2cccc3cnccc23)cc1 ?
RN4220 kill: 1; MazEF act: 70*; SSB-PriA inh: 16; Sa ugtP lethal: 3; BJeLR lethal: 0

What do the screens show for `COCCn1c(-c2ccc(-c3ccc([N+](=O)[O-])cc3Br)o2)nc2c1c(=O)[nH]c(=O)n2CC(C)C`?
RN4220 kill: -26; MazEF act: 98*; SSB-PriA inh: 10; Sa ugtP lethal: -5; BJeLR lethal: -9

How did Clc1ccc(C[n+]2c(-c3ccccc3)cc(-c3ccccc3)cc2-c2ccccc2)cc1 do in these assays?
RN4220 kill: 100*; MazEF act: 28; SSB-PriA inh: 5; Sa ugtP lethal: 100*; BJeLR lethal: 5

Results for COc1ccc(CCNC(=O)c2c[nH]c(=O)n(C)c2=O)cc1OC ?
SSB-PriA inh: -3

What do the screens show for `Cc1ccc(-c2csc3ncnc(SCC(N)=O)c23)cc1`?
RN4220 kill: 3; MazEF act: 2; SSB-PriA inh: -11; Sa ugtP lethal: 20; BJeLR lethal: 3

How did COCc1c(CN)cnc(C)c1N do in these assays?
RN4220 kill: 5; MazEF act: 6; SSB-PriA inh: -16; Sa ugtP lethal: 5; BJeLR lethal: -4

What do the screens show for `CC(C)C(=O)Nc1ccc(C(=O)NCc2cccnc2)cc1`?
RN4220 kill: 2; MazEF act: 1; SSB-PriA inh: -15; Sa ugtP lethal: -9; BJeLR lethal: 78*

Results for CC(=O)OCC1=C(C(=O)O)N2C(=O)C(NC(=O)C(C)Cn3nc(C)c(Cl)c3C)C2SC1 (stereo unspecified) ?
RN4220 kill: 100*; MazEF act: -5; SSB-PriA inh: -5; Sa ugtP lethal: 101*; BJeLR lethal: -11

How did O=C(O)c1ccc(NN=C/C=C/c2ccccc2)cc1 do in these assays?
RN4220 kill: 19; Sa ugtP lethal: 7

Results for CCS(=O)(=O)N1Cc2ccccc2CC1C(=O)Nc1ccc(OC)cc1 (stereo unspecified) ?
RN4220 kill: 1; MazEF act: 8; SSB-PriA inh: -7; Sa ugtP lethal: 2; BJeLR lethal: -1

Results for CCCCCCCCn1c2c(c(=N)c3ccccc31)CCC2 ?
RN4220 kill: 98*; MazEF act: 7; SSB-PriA inh: -4; Sa ugtP lethal: 98*; BJeLR lethal: 29

Results for O=C(NCCC1=CCCCC1)C1CCN(S(=O)(=O)c2cccs2)CC1 ?
RN4220 kill: 1; MazEF act: 0; SSB-PriA inh: -5; Sa ugtP lethal: 2; BJeLR lethal: -4

How did CN(C)c1ccc(N=Nc2ccccc2C(=O)OCC(=O)N2CCCCCC2)cc1 do in these assays?
RN4220 kill: 6; MazEF act: 3; SSB-PriA inh: 64; Sa ugtP lethal: -3; BJeLR lethal: -6

How did CCOC(=O)C[C@H]1c2cc(F)ccc2S(=O)(=O)N1c1ccccc1 do in these assays?
MazEF act: -3; SSB-PriA inh: 9; BJeLR lethal: 0

Results for O=[N+]([O-])c1cc(F)c2cccnc2c1O ?
RN4220 kill: 30; MazEF act: 3; SSB-PriA inh: -10; Sa ugtP lethal: 23; BJeLR lethal: 0

What do the screens show for `COc1cccc(C(=O)N/N=C(/c2ccccc2)c2ccccn2)c1`?
MazEF act: 8; BJeLR lethal: 88*

What do the screens show for `CC(C)(C)c1ccc(C(=O)CSc2nc3ccccc3c(=O)[nH]2)cc1`?
RN4220 kill: 6; MazEF act: 51*; SSB-PriA inh: -5; Sa ugtP lethal: 4; BJeLR lethal: -4

How did Cc1ccc(NC(=O)C(OC(=O)c2ccc(C=O)cc2)c2ccccc2)cc1Cl (stereo unspecified) do in these assays?
RN4220 kill: -13; MazEF act: -2; SSB-PriA inh: -1; Sa ugtP lethal: 90*; BJeLR lethal: 8

How did CC[C@@H](O)C[C@H]1CCC[C@@]2(C[C@@H]3OC(=O)/C=C/[C@@](C)(O)[C@@H](O)[C@H](C)[C@@H](O)[C@H](OC4CCC(N(C)C)C(C)O4)[C@@H](O)[C@](C)(O)CCCCC/C=C/[C@@H]4CC(C)(C)O[C@@]4(O)C[C@H](O2)[C@H]3C)O1 (stereo partly specified) do in these assays?
MazEF act: 17; SSB-PriA inh: -6

What do the screens show for `CCOC(=O)C1C(=O)NC(c2ccccc2)=NC1c1cccc(Br)c1` (stereo unspecified)?
RN4220 kill: 1; MazEF act: 8; SSB-PriA inh: 3; Sa ugtP lethal: 5; BJeLR lethal: -1

How did CCOc1cnn(-c2cc(Oc3ccc(C)cc3)ncn2)c(=O)c1Cl do in these assays?
RN4220 kill: 5; MazEF act: 7; SSB-PriA inh: -16; Sa ugtP lethal: -1; BJeLR lethal: 0

Results for CCc1ccc(C2NC(=S)NC3=C2C(=O)N(c2ccccc2OC)C(c2ccc(CC)cc2)N3)cc1 (stereo unspecified) ?
RN4220 kill: -2; MazEF act: -8; SSB-PriA inh: 8; Sa ugtP lethal: -31; BJeLR lethal: 2

How did CC(C)c1ccc(-n2c(-c3ccccc3)c[n+]3c2CCc2ccccc2-3)cc1 do in these assays?
RN4220 kill: 96*; MazEF act: 18; SSB-PriA inh: -1; Sa ugtP lethal: 100*; BJeLR lethal: 11

What do the screens show for `Cc1cc(C)n(CC(=O)NC2C(=O)N3C(C(=O)O)=C(CSc4nnc(C)s4)CSC23)n1` (stereo unspecified)?
RN4220 kill: 100*; MazEF act: 1; SSB-PriA inh: -18; Sa ugtP lethal: 100*

How did NS(=O)(=O)c1ccc(NC(=S)NC2CCCCCC2)cc1 do in these assays?
RN4220 kill: 2; MazEF act: -1; SSB-PriA inh: 12; Sa ugtP lethal: 1; BJeLR lethal: 1

How did O=c1nc(N/N=C/c2ccccn2)cn[nH]1 do in these assays?
MazEF act: -5; BJeLR lethal: -6

Results for CCn1c(=O)c(=O)n(CC)c2cc(S(=O)(=O)Nc3cc(C)ccc3C)ccc21 ?
RN4220 kill: 1; MazEF act: -24; SSB-PriA inh: -7; Sa ugtP lethal: 4; BJeLR lethal: 6

How did COc1cnc(-c2ccccn2)nc1Sc1ccc(F)cc1 do in these assays?
RN4220 kill: 6; MazEF act: -1; SSB-PriA inh: 11; Sa ugtP lethal: -3; BJeLR lethal: -2

What do the screens show for `O=C(Nc1ccc(O)c(-c2nc3ccccc3s2)c1)c1cccs1`?
RN4220 kill: 5; MazEF act: 53*; SSB-PriA inh: 8; Sa ugtP lethal: 2; BJeLR lethal: 1

How did O=C(CN1CCN(c2ccccc2)CC1)Nc1ccc(OCc2ccccc2)cc1 do in these assays?
RN4220 kill: -2; MazEF act: -2; SSB-PriA inh: 6; Sa ugtP lethal: 4; BJeLR lethal: -11

How did COCc1cc(Sc2cccc(Cl)c2Cl)nc(-c2ccccc2)n1 do in these assays?
RN4220 kill: -11; MazEF act: -16; SSB-PriA inh: -39; Sa ugtP lethal: 91*; BJeLR lethal: 8

What do the screens show for `CCCOc1ccc2oc(=O)c3c(c2c1)CCCN3C(=O)CN1CCc2ccccc2C1`?
RN4220 kill: 10; MazEF act: 5; SSB-PriA inh: -1; Sa ugtP lethal: 86*

How did Cc1ccc(-c2cc(=O)c3cc(NC(=O)c4ccccc4Cl)ccc3o2)cc1 do in these assays?
SSB-PriA inh: -12

What do the screens show for `CCc1cc(C(=O)OC)c(NC(=O)CC2Nc3cc(C)c(C)cc3NC2=O)s1` (stereo unspecified)?
RN4220 kill: 2; MazEF act: 153*; SSB-PriA inh: 2; Sa ugtP lethal: 8; BJeLR lethal: 12

What do the screens show for `CCOC(=O)CSc1ccc2ccccc2n1`?
RN4220 kill: 2; MazEF act: -10; SSB-PriA inh: -25; Sa ugtP lethal: 0; BJeLR lethal: -8
